# From PubChem BioAssay (Tox21)
# Records with an inconclusive call do not appear. Unmarked numbers belong to inactive results. Active and inactive are the calls of the source. Calls follow the shape of the dose curve; as a rule, active = well fitted inhibition curve with a large enough effect in the repeat runs; inconclusive = weak or mixed curves; inactive = no such curve, though single readings can be large or run the other way.
# Biological target: Cytochrome P450 2D6 (Homo sapiens) (UniProt P10635)
# Assay: Cytochrome P450 Family 2 Subfamily D Member 6 (CYP2D6) small molecule antagonists: luciferase reporter qHTS assay (AID 1671196); also: nearly all actives have a fitted effect of over 50% in size
# Settings: P450-Glo CYP2D6 enzyme assay, luciferin luminescence, 1 h; series mostly up to 115 µM; activity change, negative = inhibition: at the top concentration
# Excerpt: U.S. Tox21 Program National Center for Advancing Translational Sciences [NCATS] U.S. Environmental Protection Agency [EPA] National Institutes of Environmental Health Sciences [NIEHS] National Toxicology Program [NTP] U.S. Food and Drug Administration [FDA] Tox21 Assay Overview: Cytochrome P450 (CYP) enzymes are membrane-bound hemeproteins that play a key role in metabolism of drugs and xenobiotics. Evaluation of the effect of chemicals on CYP isozymes is useful to minimize the adverse drug reactions and toxicities in drug development process. Tox21 chemicals were tested for their effect on CYP enzyme activities by using P450-Glo (TM) screening systems (Promega Corporation, Madison, WI). These systems provide a luminescent method containing proluciferin substrates and are converted to luciferin products by CYP isozymes. The luciferin products formed are detected with a luciferin detection reagent, and the amount of light produced is proportional to CYP activity. P450-Glo (TM) CYP2D6 screening system (Catalog. No. V9890) was used to detect the compounds that interfere in CYP2D6 activity.
# Tox21 Assay Protocol Summary: Two ul of enzyme-substrate mix was dispensed into medium binding white/solid 1536-well plates (Greiner Bio-One North America Inc., Monroe, NC) using a BioRaptr Flying Reagent Dispenser (FRD, Beckman Coulter, Brea, CA). […] The assay plates were incubated at room temperature for 10 min. Then 2 ul of NADPH regeneration solution was added to each well of the assay plates using an FRD and incubated at room temperature for 1 h. The reaction was stopped by adding 4 ul of detection reagent using an FRD and after 20 min incubation at room temperature the luminescence signal was measured using a ViewLux plate reader (Perkin Elmer, Shelton, CT). Data were expressed as relative luminescence units.
# % is scaled to controls: 0 for no effect and ±100 for the full control effect; potency is read from the fitted curve at half-maximal effect.
# Chain of Cytochrome P450 2D6 (Homo sapiens) (P10635 whole entry, looked up): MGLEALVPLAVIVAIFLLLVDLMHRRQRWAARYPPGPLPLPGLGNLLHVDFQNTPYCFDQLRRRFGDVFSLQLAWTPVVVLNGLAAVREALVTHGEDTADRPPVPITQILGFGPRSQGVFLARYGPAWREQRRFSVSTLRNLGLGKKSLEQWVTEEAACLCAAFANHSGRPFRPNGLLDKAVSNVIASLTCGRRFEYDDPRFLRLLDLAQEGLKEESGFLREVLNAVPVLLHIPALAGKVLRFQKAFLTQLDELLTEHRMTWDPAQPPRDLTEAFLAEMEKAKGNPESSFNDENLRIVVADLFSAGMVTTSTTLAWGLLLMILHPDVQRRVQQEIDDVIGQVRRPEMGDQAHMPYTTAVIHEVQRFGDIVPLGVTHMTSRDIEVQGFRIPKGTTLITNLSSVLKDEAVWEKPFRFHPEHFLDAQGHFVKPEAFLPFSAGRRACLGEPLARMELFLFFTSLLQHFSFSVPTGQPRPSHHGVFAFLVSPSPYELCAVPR
SMILES,Potency,"activity change, negative = inhibition"
O=C1c2ccccc2S(=O)(=O)N1CCCCN1CCN(c2ncccn2)CC1,1.38 µM (active),–
COc1cc(Cl)ccc1Oc1ccc(Cl)cc1Cl,–,-19.3%
OC(CN1CCC(Cc2ccc(F)cc2)CC1)c1ccc(Cl)cc1 (stereo not given),0.138 µM (active),–
O=C1C(O)=C(O)C(=O)C(O)=C1O,–,-7.24% [at 53 µM]
C1CCCNCCC1,–,-12.2%
COC(C)OC,–,-12.2%
O=C(O)C(S)C(S)C(=O)O (stereo not given),–,-5.26% [at 53 µM]
O=C(O)c1ccc(-n2nc(-c3ccccc3O)nc2-c2ccccc2O)cc1,–,4.39% [at 53 µM]
CN1CCC(N(Cc2cccs2)c2ccccc2)CC1,0.436 µM (active),–
CC[N+](C)(CC)CCOC(=O)C(O)(c1ccccc1)C1CCCCC1 (stereo not given),0.776 µM (active),–
C[N+](C)(C)CCOC(=O)CCC(=O)OCC[N+](C)(C)C,–,-0.741% [at 53 µM]
O=[N+]([O-])c1ccc2[nH]ncc2c1,–,-15.4%
Nc1c(CC(=O)O)cccc1C(=O)c1ccc(Br)cc1,–,1.58% [at 53 µM]
CCN(CC)c1ccc(C(=C2C=CC(=[N+](CC)CC)C=C2)c2cc(S(=O)(=O)O)ccc2S(=O)(=O)[O-])cc1,13.8 µM (active),–
CCCCCCCCCCCc1ccccc1,–,3.52%
CCCCCCCCCOS(=O)(=O)O,–,-10.4%
CN(C)CCN(Cc1ccsc1)c1ccccn1,3.89 µM (active),–
CCNc1cc(O)ccc1C,39.5 µM (active),–
CCCCC,–,-21.5%
CC1CCC(=O)C1=O (stereo not given),–,-7.49%

SMILES,Potency,"activity change, negative = inhibition"
CC[N+]1(CC)CCC(=C(c2ccccc2)c2ccccc2)C1C (stereo not given),1.74 µM (active),–
CCCCCCCC#N,–,-9.41%
C/C=C(/C(=C/C)c1ccc(OC(C)=O)cc1)c1ccc(OC(C)=O)cc1,–,-11.8% [at 53 µM]
C=CCOc1ccccc1OCC(O)CNC(C)C (stereo not given),9.77 µM (active),–
CCCCCCCCCc1ccc(OCCOCCO)cc1,23.6 µM (active),–
Brc1c2ccccc2cc2ccccc12,–,-17.2%
CC(C)(C)OCC1CO1 (stereo not given),–,-0.322%
O=C(O)CNCC(=O)O,–,-0.567% [at 10.5 µM]
CCc1cc(C2=C(C(=O)O)N(c3ccccc3C(F)(F)F)S(=O)(=O)c3ccccc32)cc2c1OCO2,–,-10.5%
c1ccc(-c2ccccn2)nc1,–,1.21%
CC1=CC[C@H](C(C)C)C=C1,56.4 µM (active),–
CC(C)=CCC/C(C)=C/CC/C(C)=C/CO,39.9 µM (active),–
NC(N)=NCCC[C@H](N)C(=O)O,–,-7.41% [at 10.5 µM]
Cc1oc2c(NC(=O)c3c(Cl)cccc3Cl)cccc2c1C(C)(C)O,–,-21.8%
C/C=C/C=C/CO,–,-12.6%
CCn1cc(C(=O)O)c(=O)c2cnc(N3CCNCC3)nc21,–,-2.88% [at 53 µM]
O=C(c1ccc(F)cc1)C1CCN(CCn2c(=S)[nH]c3ccccc3c2=O)CC1,4.36 µM (active),–
CC(=O)c1ccc2c(c1)N(CCCN(C)C)c1ccccc1S2,1.95 µM (active),–
O=C1OC(CN2CCOCC2)CN1/N=C/c1ccc([N+](=O)[O-])o1 (stereo not given),38.9 µM (active),–
CC(C)CC(=O)C1C(=O)c2ccccc2C1=O,–,-21.3%
